# Experimental data from ChEMBL document CHEMBL3988442, “University of Dundee, Small-Polar-MMV Screening Library” (2021).
# Screen size: about 48,000 compounds; about 13,000 (27%) showed an effect of 50% or more. This is one part of the list.
# Tested on: Wolbachia pipientis
# Assay: Anti-Wolbachia Cell-Based Screen
# Assay type: functional
# Set-up: scale not given: in the data most compounds retested in dose-response had high values
# Conditions: 5 µM
row,Structure (SMILES),Percent Effect [%]
1,O=S1(=O)NC(c2ccnc(N3CCCC3)n2)=Nc2ccccc21,149.4
2,O=C(c1ccoc1)N1CCc2c(COCC3CC3)cncc2C1,-80.75
3,CCN(C(=O)C(C)C)C(c1cccnc1)c1ccc2c(c1)CCO2 (stereo not drawn),4.729
4,CC(C)Oc1cccc(CN2CCC(c3n[nH]c4ncccc34)CC2)c1,89.98
5,CC(C(=O)Nc1ccc(N2CCCC2)nc1)n1cncn1 (stereo not drawn),-0.2792
6,N#Cc1ccc(Cl)cc1NCC1CC1,111.8
7,CNC(=O)[C@H]1C[C@@H]2CN(C(=O)NC(C)C)C[C@H]1O2,-20.87
8,O=C(O)C(F)(F)F.O=C(O)C(F)(F)F.c1c(CN2CCCC2)nc2n1CCN(C1CCOCC1)C2,102.1
9,Cc1nocc1C(=O)N1CCc2c(CN(C)C(C)C)n[nH]c2C1,-1.781
10,O=C(NCc1ccccc1CN1CCOCC1)Nc1nncs1,33.23
11,CNC(=O)C1Cc2ccccc2CN1CCC#N (stereo not drawn),-3.828
12,COCCC(=O)N1CCC2(CN(Cc3ccc(OC)c(F)c3)C2)C1,5.323
13,Cc1nc2c(c(=O)n1C)CCN(C(=O)CCc1ccccn1)CC2,-4.884
14,O=c1n(Cc2ccc(C(F)(F)F)cc2)nc2ncccn12,133.4
15,CCN1CCn2c(C)cnc2C12CCN(C(=O)c1ccc(Cl)cc1)CC2.O=C(O)C(F)(F)F,-23.96
16,Nc1cc2c(nn1)CCN(C(=O)c1csc(-c3cccs3)n1)C2,-8.113
17,COc1ccc(C2CC(=O)Nc3c2cnn3C2CCCC2)cc1 (stereo not drawn),-0.6699
18,CNC(=O)CCC(=O)N1CCOC(c2ccc3cc(OC)ccc3c2)C1 (stereo not drawn),9.004
19,NC(=O)CSc1ccccc1NCc1nc(Cc2ccccc2)no1,-16.37
20,Cc1ccc(C(=O)N(C)CC(=O)NCC(F)(F)F)cn1,99.88
21,COCC(=O)NCC1Cn2nnc(-c3ccncc3)c2CO1.O=C(O)C(F)(F)F (stereo not drawn),-3.08
22,Cc1cccc(CN2C[C@@H](CN3CCCN(C)CC3)[C@@H](CO)C2)n1,16.72
23,O=C(Nc1ccc2c(c1)OCO2)N1CCN(CCn2cccn2)CC1,14.77
24,COCC1CC2(CCN(C(=O)C3CCSCC3)CC2)CO1 (stereo not drawn),-14.44

row,Structure (SMILES),Percent Effect [%]
1,O=C(Cc1ccccn1)N1CCN(C(=O)CC2CCCCC2)CC1,116.9
2,O=C(CS(=O)(=O)C1CCCC1)NC(c1ccc(F)cc1)C1CC1 (stereo not drawn),106.7
3,O=C1NCCN2CCN(C(=O)NCCc3ccccc3)CC12 (stereo not drawn),-9.412
4,CCc1c(C)nn(CC(=O)NC(C(=O)O)c2c(C)n[nH]c2C)c1C (stereo not drawn),1.191
5,CCCC(=O)N1CCCC(c2ccccn2)C1 (stereo not drawn),152.5
6,Cc1cc(C)n(CC2CCCN2C(=O)CCCNc2ncccn2)n1 (stereo not drawn),-5.56
7,CC(=O)N1CC(=O)N(c2cnn(C)c2)CC12CCN(Cc1ccoc1)C2 (stereo not drawn),-11.13
8,Cc1noc(C)c1CN1C(=O)[C@H]2CC[C@@H]1CN(Cc1cccnc1N)C2,18.74
9,Cc1cnn(C2CCCN(C(=O)c3cc[nH]n3)C2)c1 (stereo not drawn),-3.499
10,COCC1CN(CC2CC2)Cc2ncn(CC3CC3)c21 (stereo not drawn),123
11,CC(C)C(=O)NCCNC(=O)C(C)OCC(F)(F)F (stereo not drawn),2.033
12,CCCn1ccnc1CN1CCCC1c1ccccn1 (stereo not drawn),6.189
13,Cl.Cl.Cn1cc(CN2CCc3c(CNC(=O)C4CC4)cncc3C2)cn1,-6.421
14,O=C(Nc1cccnc1)C1Cc2nc(-c3ccsc3)sc2N1CC1CC1.O=C(O)C(F)(F)F (stereo not drawn),52.78
15,O=C(COC[C@H]1CC[C@H]2[C@H](CCN2c2ncccn2)O1)N1CCCC1.O=C(O)C(F)(F)F,-10.98
16,Cc1ncnc2c1CCN(Cc1ccc3c(c1)OCO3)CC2.O=C(O)C(F)(F)F,-11
17,O=C(NS(=O)(=O)c1ccc(F)c(F)c1)c1cscn1,8.824
18,CC(NCc1cnn(C)c1)c1noc(-c2ccc(Cl)cc2)n1 (stereo not drawn),2.096
19,Cc1csc(C2CCCCN2C(=O)c2cc(C(C)C)[nH]n2)n1 (stereo not drawn),109.6
20,CC(C)(C)Cc1noc2ncc(C(=O)N3CCSCC3)cc12,-2.131
21,CCCS(=O)(=O)N(C)C(=O)CCc1ccsc1,-1.511
22,CCN(C)C[C@@H]1CN(S(=O)(=O)c2ccc(OC)cc2)C[C@@H]1CO,9.662
23,CCN1CC(C(=O)NCCOc2ccc3c(c2)OCO3)CC1=O (stereo not drawn),101.2
24,O=C(CCc1c[nH]cn1)N1CC[C@@H](c2ccc3ccccc3c2)[C@H](O)C1,-1.023

row,Structure (SMILES),Percent Effect [%]
1,O=C(NCCCN1CCOCC1)C(OC1CCCC1)c1ccccc1 (stereo not drawn),-5.979
2,COc1cccc(CCNC(=O)CN2CCCC2c2noc(C)n2)c1 (stereo not drawn),-3.314
3,CC(O)CCn1ccc2[nH]c(=O)c(C#N)cc2c1=O (stereo not drawn),-44.58
4,CC(C)c1nc(NC(=O)CCCn2cccc2)n(C)n1,-8.102
5,O=C([C@@H]1CCCO1)N1CCN(Cc2ccncc2)c2ncccc2C1,98.82
6,N#Cc1cccc(CN2CCN(Cc3cscn3)CC2)c1,-8.185
7,Cc1cc(CN2CCN(C(=O)NCCCc3cn[nH]c3C)CC2)on1,-23.87
8,Cc1nnc(-c2cccc(C#N)c2)n1C1CCN(C(C)C)C1=O (stereo not drawn),107.2
9,COCCNC(=O)c1cc2c(s1)CCN2C(=O)c1ccccc1,3.263
10,O=C(Nc1ccccc1)C1CN(CC2CCOCC2)CC12CCOCC2.O=C(O)C(F)(F)F (stereo not drawn),-3.242
11,Cc1ccc(OCCCNC(=O)Cc2nc3ncccn3n2)cc1,-3.394
12,O=C(c1ccc(Oc2cccnc2)cc1)N1CCN(CCO)CC1,6.053
13,Cc1ccc(-c2nc(CN3CCCC(Cn4cncn4)C3)co2)cc1 (stereo not drawn),142.7
14,OC1(Cn2ccc3ncccc32)CCN(Cc2cc(F)cc(F)c2)CC1,107.3
15,CC(C)(C)c1ncc2c(n1)CN(C(=O)c1ccc(-c3nc[nH]n3)cc1)C2,-2.467
16,CCN1CCn2c(C)cnc2C12CCN(C(=O)c1cscn1)CC2.O=C(O)C(F)(F)F.O=C(O)C(F)(F)F,113.9
17,Cc1c[nH]cc1C(=O)N1CCN(CCc2cccs2)CC1,-2.994
18,CS(=O)(=O)c1ccc(C(=O)NCc2nc3cc(F)ccc3[nH]2)cc1,97.05
19,Cc1ccc(CNc2nc(O)cc(C3CC(=O)N(C)C3)n2)cc1 (stereo not drawn),96.21
20,Cc1cc(C(=O)N(CC(=O)O)CC(C)C)ccc1F,96.02
21,Cc1ccc(-n2ccnc2)c(C(=O)NCCCN(C)C)c1,-3.641
22,Cc1cc(NS(=O)(=O)c2ccc(C(=O)O)cc2F)ccc1F,102.3
23,COc1ccccc1Oc1ncccc1CNC(=O)[C@@H](N)[C@@H](C)O,-22.34
24,Cc1ccoc1-c1nnc(CN2CCn3c(nnc3C3CC3)C2)o1,8.401

row,Structure (SMILES),Percent Effect [%]
1,O=C(c1cc(C2CC2)[nH]n1)N1CCN(Cc2ccsc2)CC1,-9.211
2,O=C(CCc1ccsc1)N1CCC(Cc2ccc(CO)cc2)C1 (stereo not drawn),-8.756
3,CNC(=O)C(C)(C)N1CCC[C@H]1C(=O)NCC(C)C.Cl,3.09
4,CN(Cc1noc(C(C)(C)C)n1)CC1CCN(CCO)CC1,-10.5
5,COCCN1CCN(C(=O)c2ccc(C)cc2OC)[C@H]2CS(=O)(=O)C[C@H]21,5.009
6,CCc1noc(CN(C)C2CCN(c3sccc3C#N)C2=O)n1 (stereo not drawn),0.9243
7,CN1CCN(Cc2cnc3n2CCN(C(=O)c2ccccn2)C3)CC1,-0.6061
8,Cn1ccnc1C(=O)N[C@@H]1CN(Cc2ccoc2)[C@@H]2CCCO[C@@H]21.O=C(O)C(F)(F)F,105.8
9,CCC(NCc1ncc[nH]1)c1nc(C(F)(F)F)cs1 (stereo not drawn),-16.74
10,CCNc1ncc(CN(CCN(C)C)Cc2ccc(C)s2)cn1,9.658
11,CS(=O)(=O)CCC(=O)Nc1cc(Cl)c(Cl)cn1,-8.334
12,Cc1ccccc1-n1cc(CNc2ncnc3c2CCNCC3)cn1,113.8
13,Cc1cc(C)c2cc(CNCc3cccnc3)c3nn(C)c(=O)n3c2c1,113.3
14,c1ccc(O[C@H]2COCCN(Cc3c[nH]c4ccccc34)C2)cc1,61.61
15,CC(C)c1n[nH]c(C2CN(C(=O)CCCn3cccn3)CCO2)n1 (stereo not drawn),-13
16,OC[C@@H](O)CN(CCC(F)(F)F)c1ncc(Cl)cn1,-0.8071
17,Cc1nc(COc2cccc(C#N)c2)no1,2.018
18,Cc1cc(NC(=O)[C@H]2CCCCN2C(=O)OC(C)(C)C)no1,12.93
19,Cc1cccc(NC(=O)c2sc(C)nc2C)n1,165.1
20,C[C@@H]1CN(C2CCN(Cc3nn(C)c4cccc(Cl)c34)CC2)C[C@H](C)O1,24.58
21,Cc1ccc([C@@H]2CN(C(=O)CCc3ccco3)C[C@H]2N(C)C)cc1,-4.926
